Screens: PubChem, National Center for Advancing Translational Sciences (NCATS)
Most compounds without a hit are left out; they make up all but 18% or so of the library.
CtBP-E1A blk = CtBP/E1A binding inhibition; 0.49% of 340,000 active; AID 651724; activity change, % (no concentration beside the values); AlphaScreen GST-E1A/His-CtBP binding, 1536-well; stronger effect = lower value; in the data active = activity change below about -65%; inconclusive = mostly about -30% to -63%
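In 5 uL wells, 23 nL compound meets equimolar GST-E1A and His-CtBP (5X stock 125 nM each) for 2 h, 37 °C. Beads (5X, 50 ug/mL) then 1 h, 37 °C, dark.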
IL1B secr inh = inhibitors of inflammasome signaling (IL-1 beta secretion); THP-1 LPS/ATP IL-1B secretion, AlphaLISA, 16 h; stronger effect = lower value; activity change, % at 57.5 µM; 4.7% of 360,000 active; AID 743279; in the data active = activity change below about -50%; inconclusive = mostly about -30% to -49%
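Secreted IL-1B measured by AlphaLISA bead assay after 16 h compound exposure of THP-1 cells; compounds (final up to 57.5 uM) added 1 h before LPS (250 ng/mL) and ATP (1.25 mM) stimulation; lower signal means less secretion.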
TDP1 cell noCPT = qHTS for Inhibitors of human tyrosyl-DNA phosphodiesterase 1 (TDP1): qHTS in cells in absence of CPT. DT40 Tdp1-/- hTDP1 cells, no CPT, ATP luminescence, 48 h. Potency, µM (doses to about 46.2 µM), usual class: inhibitors. 15% of 420,000 active. AID 686978, 2013; note: nearly all actives have a fitted effect of over 55% in size
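Growth of hTDP1-complemented DT40 Tdp1-knockout cells is measured by ATP luminescence after at least 48 hr compound exposure at 37 °C, with DMSO substituting for the 20 nM CPT used in the parallel screen.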
Six1-Eya2 blk = blocks human Six1 binding to Eya2. AlphaScreen GST-Six1/His-Eya2 binding, biochemical; stronger effect = lower value. activity change, % (test concentration not listed). 0.56% of 360,000 active. AID 651725; in the data active = activity change below about -65%; inconclusive = mostly about -30% to -63%
Target sequence (O00167 whole entry, looked up): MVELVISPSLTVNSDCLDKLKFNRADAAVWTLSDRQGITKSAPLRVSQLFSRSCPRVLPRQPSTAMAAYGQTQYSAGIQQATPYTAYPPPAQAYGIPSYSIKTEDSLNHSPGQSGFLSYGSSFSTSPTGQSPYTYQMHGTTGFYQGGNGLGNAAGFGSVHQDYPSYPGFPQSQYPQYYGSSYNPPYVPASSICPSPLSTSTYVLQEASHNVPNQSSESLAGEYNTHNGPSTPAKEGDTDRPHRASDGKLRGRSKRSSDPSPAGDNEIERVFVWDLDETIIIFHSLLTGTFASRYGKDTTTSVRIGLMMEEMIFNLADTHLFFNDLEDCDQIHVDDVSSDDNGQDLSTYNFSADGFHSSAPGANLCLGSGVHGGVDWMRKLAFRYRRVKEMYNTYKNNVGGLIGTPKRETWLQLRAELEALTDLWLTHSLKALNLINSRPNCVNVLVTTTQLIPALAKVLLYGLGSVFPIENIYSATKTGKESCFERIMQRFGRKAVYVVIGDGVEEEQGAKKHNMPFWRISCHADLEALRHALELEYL
Target sequence (Q15475 whole entry, looked up): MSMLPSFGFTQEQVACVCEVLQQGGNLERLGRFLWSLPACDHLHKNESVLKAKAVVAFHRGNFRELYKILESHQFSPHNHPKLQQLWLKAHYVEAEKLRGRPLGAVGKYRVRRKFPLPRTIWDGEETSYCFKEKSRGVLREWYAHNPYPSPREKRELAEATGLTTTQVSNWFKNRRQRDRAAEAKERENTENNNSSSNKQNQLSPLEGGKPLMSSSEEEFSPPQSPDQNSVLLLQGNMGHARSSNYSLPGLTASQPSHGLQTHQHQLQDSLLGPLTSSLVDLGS
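Compounds are tested against tagged Six1 and Eya2 proteins bridged by glutathione donor and nickel acceptor beads; after a one-hour incubation at 37 °C without light, AlphaScreen emission is recorded.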
DT40 TDP1 CPT = growth inhibition of DT40 Tdp1-/-;hTDP1 cells with camptothecin (screen for TDP1 inhibitors); chicken DT40 Tdp1-/-;hTDP1 cells + 20 nM CPT, ATP luminescence, 48 h; Potency, µM (top dose mostly 46.2 µM), usual class: inhibitors; 12% of 420,000 active; AID 686979; note: nearly all actives have a fitted effect of over 55% in size
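Chicken DT40 Tdp1-/- cells complemented with human TDP1, 400 cells/well, exposed to compounds plus 20 nM camptothecin for at least 48 h at 37 C; viability read as ATP content by CellTiter-Glo luminescence.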
TDP1 block = inhibitors of human tyrosyl-DNA phosphodiesterase TDP1; recombinant TDP1, AlphaScreen DNA substrate cleavage; Q9NUW8; 0.28% of 350,000 active; Potency, µM (titrated, usually from 130 µM), usual class: inhibitors; note: nearly all actives have a fitted effect of over 40% in size
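Recombinant E. coli-expressed Tdp1 (1 nM) preincubated with compound 15 min at RT, then 5'-biotin/3'-phosphotyrosine-FITC DNA substrate (15 nM) added for 5 min. AlphaScreen beads (10 ug/ml) added, 10 min RT; tyrosine-FITC cleavage read as signal loss.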
Numbers stand for hits; i = inactive; ? = inconclusive; nt = not tested or not shown; [ ] = dose if it differs, or a comment. Unless noted, calls come from the whole dose curve; as a rule, active = well fitted curve in the direction sought with a large enough effect; inconclusive = small, poorly fitted or top-dose-only effect, or another doubt; inactive = no such curve, though single readings can be large; an effect the other way counts as inactive or inconclusive.

SMILES	CtBP-E1A blk	IL1B secr inh	TDP1 cell noCPT	Six1-Eya2 blk	DT40 TDP1 CPT	TDP1 block
COc1cc2c(cc1OC)C(c1ccccc1)N(C(=O)CCl)CC2 (stereo unspecified)	i	-96	2.9µM	i	3.3µM	i
CC(C)c1ccc(Nc2nc(NCc3ccco3)nc(N3CCOCC3)n2)cc1	i	i	?	i	?	i
CCOC(=O)c1c(CSC(=N)N)n(-c2ccc(Br)cc2)c2cc(Br)c(OC(C)=O)cc12	i	-109.0	23.1µM	i	?	i
CN(c1ccccc1)S(=O)(=O)c1ccc(C(=O)Nc2ccncc2)cc1	i	i	14.6µM	i	?	nt
Cc1ccc(C)c(CSc2nc3[nH]ncc3c(=O)[nH]2)c1	i	i	1µM	i	2.6µM	i
COc1ccc(-c2cc(-c3cc(F)ccc3O)[nH]n2)cc1OC	i	i	?	i	?	i
COC(=O)c1cccc(NC(=O)CN2C(=O)C3CCCCC3C2=O)c1 (stereo unspecified)	i	i	i	i	i	i
FC(F)Oc1ccc(-n2cc(-c3ccc(Cl)cc3)[n+]3c2CCCCC3)cc1	i	i	4.61µM	i	4.61µM	i
O=C1/C(=C\c2ccco2)SC(=S)N1c1ccc(O)cc1	i	i	i	i	i	i
CS(=O)(=O)c1cccc(C(=O)Nc2cccc(-c3nc4ccccc4[nH]3)c2)c1	i	i	?	i	?	i
CC(C)c1ccc(Nc2nc(N3CCOCC3)nc(N3CCOCC3)n2)cc1	i	i	18µM	i	18µM	nt
Cn1c(=O)cc(SCC(=O)Nc2ccccn2)c2ccccc21	i	i	i	i	i	i
C[C@@H]1C[C@@H]2OC(=O)[C@]3(C)[C@H]2[C@@H](OC3(C)O)[C@]2(C)C(=O)C=C[C@H]12 (stereo partly specified)	i	-90	?	i	18µM	i
CC(C)CNc1ncnc2c1ncn2[C@H]1CN(Cc2ccc(Cl)cc2)C[C@@H](CO)O1	i	i	?	i	?	nt
COc1ccc2cc(C(=O)C3CCCN(C(=O)c4cnccn4)C3)ccc2c1 (stereo unspecified)	i	i	?	i	?	nt
O=C(NC(c1ccc(F)cc1)c1ccc2ccccc2n1)C1CCN(Cc2ccc(Oc3ccccc3)cc2)CC1 (stereo unspecified)	?	-75.1	?	i	?	nt
Cc1sc2nc(CN3CCCC3)nc(N3CCN(S(=O)(=O)c4cccs4)CC3)c2c1C	i	?	18.4µM	i	?	i
CC(C)N=c1scc(-c2ccco2)n1/N=C/c1ccc(O)c(O)c1	?	i	1.5µM	?	1.6µM	i
COc1c2ccoc2cc2oc(C)cc(=O)c12	i	i	i	i	i	i
CCCCn1c(=N)n(CC(O)COc2ccc(C)cc2)c2ccccc21 (stereo unspecified)	i	-73.2	4.11µM	i	6.51µM	i
CCOC(=O)Nc1cccc(OCC(=O)Nc2ccc3c(c2)CCC3)c1	nt	i	23.1µM	i	?	i
O=C(Nc1cccc(NC(=O)c2ccc(-c3ccc(Br)cc3)o2)c1)c1ccco1	i	i	13µM	i	?	i
O=C(NCCN1C(=O)S/C(=C/c2cccnc2)C1=O)c1cccs1	i	?	?	i	?	i
CCn1c(C)nc2cc(C(=O)OC(C(F)(F)C(F)F)C(F)(F)C(F)F)ccc21	i	i	18µM	i	?	i
Cc1ccc(S(=O)(=O)NCC(=O)OC2CCOC2=O)cc1 (stereo unspecified)	i	i	i	i	i	i
SMILES	CtBP-E1A blk	IL1B secr inh	TDP1 cell noCPT	Six1-Eya2 blk	DT40 TDP1 CPT	TDP1 block
Cc1ccc(-n2nnc(-c3cccnc3)n2)cc1	i	i	?	i	?	nt
Cc1ccccc1OCC(=O)Nc1cccc(NC(=O)c2ccco2)c1	i	i	?	i	?	i
O=C(Nc1cc([N+](=O)[O-])ccc1O)c1cccc(NC(=O)c2ccco2)c1	i	i	i	i	i	i
Cc1ccc(C)c(Cn2c(=O)n(-c3ccc(CC(=O)NCc4ccco4)cc3)c(=O)c3sccc32)c1	i	i	?	i	?	i
COc1ccc(CCNC(=O)c2cc3n(n2)CCCN(Cc2ccc(C)cc2)C3=O)cc1OC	nt	nt	21µM	nt	?	i
O=C(CCN1N=C(c2ccccc2)CCC1=O)NC1CCCCC1	i	-51	i	i	i	nt
O=C(NC1CCCCC1)C(c1ccncc1)n1c(=O)c(-c2ccccc2)nc2ccccc21 (stereo unspecified)	i	i	i	i	i	nt
Oc1c(C(c2ccccc2)N2CCN(c3cccc(Cl)c3)CC2)sc2nc(-c3ccco3)nn12 (stereo unspecified)	nt	nt	?	nt	?	i
Cc1cccc(N(Cc2ccccc2)C(=O)c2ccc(C)c(S(=O)(=O)N3CCOCC3)c2)c1	i	i	13µM	i	16.4µM	i
Cc1cc2cc3c(cc2nc1SCC(=O)OC(C)C)OCCO3	i	i	?	i	i	i
O=C(CNC(=O)c1ccccc1Br)Nc1cccc(S(=O)(=O)Nc2ccccc2Cl)c1	nt	i	i	i	i	nt
Fc1ccc(Nc2nc(N3CCOCC3)nc(N3CCOCC3)n2)cc1Cl	i	i	i	i	?	i
Cn1c(SCC(=O)c2ccc3c(c2)OCO3)nnc1C1COc2ccccc2O1 (stereo unspecified)	i	i	16µM	i	21µM	i
O=S(=O)(c1ccc(Cl)cc1)N1CCC2(CC1)OCCN2S(=O)(=O)c1cccs1	i	i	18µM	i	?	i
COc1ccc(CNC(=O)CSc2nnc(NC(=O)c3ccccc3F)s2)cc1	i	i	?	i	i	i
COc1ccc(C(=O)Nc2ccccc2C(=O)Nc2ccccc2C(=O)O)cc1	-77	i	23µM	-66	18µM	nt
CSC1SCC2C(=O)N(C)C(C(C)C)C(=O)OCC(NC(=O)c3cnc4ccccc4n3)C(=O)NC(C)C(=O)N(C)C1C(=O)N(C)C(C(C)C)C(=O)OCC(NC(=O)c1cnc3ccccc3n1)C(=O)NC(C)C(=O)N2C (stereo unspecified)	i	-116	i	i	i	nt
CCN1C(=O)[C@@H]2[C@@H](c3ccc(-c4ccc(F)cc4)c(OC)c3)N3CCCC[C@@]3(C(=O)OC)[C@@H]2C1=O	i	i	16µM	i	16µM	i
CCCS(=O)(=O)NC(=O)C1(C)CCCN(C(=O)/C=C/c2ccccc2)C1 (stereo unspecified)	i	i	i	i	i	nt
O=C(CSc1cn(CCNC(=O)c2c(F)cccc2F)c2ccccc12)Nc1ccccc1F	nt	nt	21µM	nt	?	i
CCN(Cc1ccccc1)C(=O)C1CCN(S(=O)(=O)c2c(C)noc2/C=C/c2ccc(C)cc2)CC1	nt	nt	?	nt	?	i
Cc1ccc(C(=O)Oc2ccc(C(=O)COC(=O)C3CC(=O)N(Cc4ccco4)C3)cc2)cc1 (stereo unspecified)	?	i	i	-85	i	?
